Records with an inconclusive call do not appear. Entries that show only a call come without a potency. The source made the active and inactive calls. Calls come from the whole dose curve; as a rule, active = well fitted curve in either direction with a large enough effect; inconclusive = small, poorly fitted or top-dose-only effect; inactive = no such curve, though single readings can be large or run the other way.
Target: Lysosomal alpha-glucosidase (Homo sapiens) (UniProt P10253)
Experiment: Confirmation of Inhibitors and Activators of Purified Human alpha-Glucosidase Using an Alternate Red Fluorescent Susbtrate
Conditions: purified enzyme, red fluorogenic substrate; series mostly up to 63.4 µM
Text: NIH Chemical Genomics Center [NCGC]
NIH Molecular Libraries Probe Production centers Network [MLPCN]
Assay Submitter (PI): Wei Zheng
Alpha-glucosidase is responsible for hydrolysis of terminal, non-reducing 1,4-linked alpha-D-glucose residues with release of alpha-D-glucose. It is a lysosomal hydrolase that is required for the degradation of a small percentage (1-3%) of cellular glycogen in human. Deficiency of this enzyme results in glycogen-storage disease type II (GSDII), also referred to as Pompe disease, an autosomal recessive disorder. Structurally normal glycogen is accumulated in lysosomes and cytoplasm in affected patients, primarily in muscle tissues. Excessive glycogen storage within lysosomes may interrupt normal functioning of other organelles and leads to cellular injury. […]
This is a fluorogenic enzyme assay with resorufin-alpha-D-pyranoside as the substrate and recombinant human alpha-glucosidase as the enzyme preparation. Upon the hydrolysis of this fluorogenic substrate, the resulting product, resorufin, can be excited at 573 nm and emits at 610 nm which can be detected by a standard fluorescence plate reader. […] The AC50 values were determined from concentration-response data modeled with the standard Hill equation. […]
(6) Detect the assay plate in a ViewLux plate reader (PerkinElmer) with Ex=365 nm and Em=440nm. […]

| SMILES | Potency |
| --- | --- |
| Cc1c2ccncc2c(C)c2c1[nH]c1ccccc12 | 35.5 µM (active) |
| CC[C@@]1(O)C(=O)OCc2c1cc1n(c2=O)Cc2cc3ccccc3nc2-1 | inactive |

From PubChem BioAssay AID2110 (National Center for Advancing Translational Sciences (NCATS), 2009)
